Laboratory results as given in PubChem BioAssay AID540333 (Southern Research Specialized Biocontainment Screening …, 2011).
The whole screen tested about 10,000 compounds, of which about 320 (3.2%) were called active. The entries come from a sample that favours actives as a whole. Unmarked numbers belong to inactive results. Cut-off read from the data, not from the text of the source: active = CPE inhibition mostly above about 9.1% (no sharp cut-off); inactive = mostly below about 7.2%.

Assay: Dengue virus cytopathic effect inhibitors, cell-based, CPE readout, HTS (AID 540333)
Details: Dengue virus CPE inhibition in host cells, at 20 µM; hits give high values
Compound `C#CCNC(=O)C1=C[C@@H](c2ccc(C(F)(F)F)cc2)C[C@@H](OCc2ccc(CO)cc2)O1` has a CPE inhibition of 2.77%.
Work on `CN(/N=C/c1cc([N+](=O)[O-])ccc1O)c1ccccc1` yielded a CPE inhibition of 1.04%.
For `COCCCNC(=S)NC1CCCCC1`, the CPE inhibition was “inactive”.
With `CC(/C=C/c1ccccc1F)=N\NC(=O)C(C)C` the CPE inhibition was 1.25%.
For `Cn1c(SCC(=O)N2c3ccccc3CCc3ccccc32)nnc1-c1cc2ccccc2cc1O`, the CPE inhibition was 11.1% (active).
For `O=C(Cc1cccs1)N/N=C/c1ccco1`, the CPE inhibition was 0.08%.
`C/C(=N\NC(=O)c1ccccc1-n1cccc1)C1CC1` showed a CPE inhibition of 0.14%.
In the case of `Cc1cccc(OCCC(=O)Nc2ccc(C)c(S(=O)(=O)N3CCCCC3)c2)c1`, the CPE inhibition is reported as 16.7% (active).
For `CN(CC(=O)Nc1ccc(S(=O)(=O)N2CCCC2)cc1)Cc1ccc(Cl)cc1Cl`, the CPE inhibition was 13.3% (active).
Compound `CCOc1cc(/C=C2\C(=O)N(CCc3ccc(OC)c(OC)c3)C(C)=C2C(=O)OC)ccc1O` has a CPE inhibition of 2.62%.
In the case of `O=C1c2cccc(OCc3ccc(F)cc3)c2CCN1Cc1ccccc1`, the CPE inhibition is reported as 11.8% (active).
`O=C(NCc1ccco1)c1ccc(Cl)c(S(=O)(=O)N2CCc3ccccc32)c1` gave a CPE inhibition of 1.37%.
In the case of `CCOc1ccccc1NC(=O)c1cc(C(=O)c2cc(OC)ccc2O)coc1=N`, the CPE inhibition is reported as “inactive”.
With `COc1ccc(COc2ccccc2C(=O)NCc2ccccc2)cc1F` the CPE inhibition was 1.67%.
For `CC1CCC(=O)N(CCSc2ccccc2)CC1` (stereo not given), the CPE inhibition was 0.29%.
`CCc1cccc(CC)c1NC(=O)C1CN(S(=O)(=O)c2ccccc2)CCN1S(=O)(=O)c1ccccc1` (stereo not given) showed a CPE inhibition of 1.21%.
Compound `O=C(CSCc1ccc([N+](=O)[O-])cc1)NC1CC1` has a CPE inhibition of 2.12%.
`O=C(C[n+]1cc(-c2ccccc2)n2c1CCC2)N1c2ccccc2Sc2ccccc21` showed a CPE inhibition of 2.94%.
With `Cc1ccccc1OCCNC(=O)/C=C/c1ccccc1` the CPE inhibition was “inactive”.
For `O=C(Nc1cccc2nsnc12)c1cccnc1Cl`, the CPE inhibition was “inactive”.
With `CCOC(=O)c1c(-c2ccc(F)cc2)csc1NC(=O)CCN1C(=O)c2ccccc2C1=O` the CPE inhibition was 1.4%.
With `O=C(O)CC(CC(=O)O)c1ccsc1` the CPE inhibition was “inactive”.
For `CCOC(=O)[C@H]1[C@H]2COc3ccccc3[C@@H]2N2C(=O)c3ccc(C)cc3NC(=O)[C@@]12C`, the CPE inhibition was “inactive”.
`COC(=O)Nc1nnc(/C=C/c2ccc(OC)cc2)s1` showed a CPE inhibition of 6.99%.
`Cc1nn(-c2ccccc2)c(C)c1/C=N/NC(=O)CSc1nnc(SCc2cccc3ccccc23)s1` gave a CPE inhibition of 4.67%.
